Results: PubChem BioAssay
Active and inactive are the calls of the source.

Experiments:
[1] = biological target: Albumin (Bos taurus) (UniProt P02769); experiment: bovine serum albumin binders on microarray, profiling panel, artefact control for SMM control protein annotation, biochemical, small-molecule microarray, Alexa647 label, 635/667 nm fluorescence (AID 1118); conditions: BSA-A647 binding, fluorescence 635 nm, higher = more signal;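 further: score merges 667 nm emission intensity and signal-to-noise per printed compound spot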
Sequence of Albumin (Bos taurus) (P02769 whole entry, looked up): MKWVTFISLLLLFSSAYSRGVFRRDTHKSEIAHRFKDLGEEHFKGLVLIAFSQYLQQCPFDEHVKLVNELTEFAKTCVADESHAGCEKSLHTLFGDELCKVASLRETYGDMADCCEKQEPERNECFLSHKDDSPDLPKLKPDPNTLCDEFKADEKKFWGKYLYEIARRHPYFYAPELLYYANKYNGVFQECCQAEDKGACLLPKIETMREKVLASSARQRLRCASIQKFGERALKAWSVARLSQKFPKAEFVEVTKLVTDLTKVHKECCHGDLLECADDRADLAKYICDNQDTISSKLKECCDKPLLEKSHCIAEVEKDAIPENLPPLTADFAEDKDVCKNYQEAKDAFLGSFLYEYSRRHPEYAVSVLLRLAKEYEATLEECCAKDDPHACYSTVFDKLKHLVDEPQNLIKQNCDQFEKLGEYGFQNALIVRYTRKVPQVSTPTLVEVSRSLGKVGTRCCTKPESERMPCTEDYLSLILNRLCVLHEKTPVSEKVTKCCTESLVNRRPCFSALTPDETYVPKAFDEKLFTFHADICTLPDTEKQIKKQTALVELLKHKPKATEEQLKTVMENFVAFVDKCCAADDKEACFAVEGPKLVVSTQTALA

[2] = small-molecule microarray binders of probe aXIP, primary screen, biochemical, NeuroSMM set, 635/667 nm fluorescence (AID 1119); conditions: higher = more signal, called active from +8 up or from −8 down;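 further: probe is the protein aXip251-270 applied at 1 µg/mL to compound-printed slides; binding of probe to printed compounds measured as 667 nm fluorescence plus signal to noise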
[3] = small-molecule binders of probe aNOTCH3, primary screen, biochemical, small-molecule microarray, 635/667 nm fluorescence (AID 1120); conditions: higher = more signal;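 further: probe is a biotin-tagged antibody raised against NOTCH3 rather than NOTCH3 protein; score merges spot fluorescence near 667 nm with spot signal to noise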
[4] = small-molecule binders of probe aNOTCH2, primary screen, biochemical, small-molecule microarray, 635/667 nm fluorescence (AID 1121); conditions: higher = more signal;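 further: score merges feature fluorescence read at 667 nm with its signal to noise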
[5] = biological target: Carbonic anhydrase 2 (Homo sapiens) (UniProt P00918); experiment: CAII small-molecule binders, profiling panel, biochemical, small-molecule microarray, Alexa647-labelled CAII (AID 1122); conditions: CAII-A647 binding fluorescence, higher = more signal
[6] = COS7 lysate on small-molecule microarray, probe aHis, 635 nm (AID 1123); conditions: COS7 cell lysate, fluorescence, higher = more signal;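 further: z-score combines 667nm fluorescence intensity with signal-to-noise per printed compound spot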
[7] = compound binding in COS7 lysate, probe aLAP1, primary screen, cell lysate, small-molecule microarray (AID 1124); conditions: probe aLAP1, fluorescence, higher = more signal;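 further: lysate comes from COS7 cells expressing LAP1 and is applied at 0.3 µg/mL; score merges spot fluorescence near 667 nm with signal-to-noise over triplicate slides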
[8] = system: Sam68 (KHDRBS1); experiment: Sam68 small-molecule binders, primary screen, biochemical, small-molecule microarray, 635 nm fluorescence (AID 1125); conditions: small-molecule microarray binding, higher = more signal;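 further: score merges 667 nm channel intensity with signal to noise over triplicate slides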
[9] = system: Chordin-like protein 2 (CHRDL2); experiment: CHRDL2 small-molecule binders, primary screen, biochemical, small-molecule microarray, 635 nm fluorescence (AID 1126); conditions: small-molecule microarray binding, fluorescence 635 nm; higher = more signal;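 further: printed compound slides probed with Chrdl2 protein at 4 µg/mL for 1 h at 4 C; score merges 667 nm emission intensity with signal to noise over three replicate slides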
[10] = biological target: Concanavalin-A (Canavalia ensiformis) (UniProt P02866); experiment: ConA small-molecule binders, primary screen, artefact control for SMM control protein annotation, biochemical, small-molecule microarray, Alexa647 label, 635 nm (AID 1127); conditions: ConA-A647 binding fluorescence, higher = more signal;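 further: z combines 667 nm emission intensity with signal-to-noise across three replicate slides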
Sequence of Concanavalin-A (Canavalia ensiformis) (P02866 whole entry, looked up): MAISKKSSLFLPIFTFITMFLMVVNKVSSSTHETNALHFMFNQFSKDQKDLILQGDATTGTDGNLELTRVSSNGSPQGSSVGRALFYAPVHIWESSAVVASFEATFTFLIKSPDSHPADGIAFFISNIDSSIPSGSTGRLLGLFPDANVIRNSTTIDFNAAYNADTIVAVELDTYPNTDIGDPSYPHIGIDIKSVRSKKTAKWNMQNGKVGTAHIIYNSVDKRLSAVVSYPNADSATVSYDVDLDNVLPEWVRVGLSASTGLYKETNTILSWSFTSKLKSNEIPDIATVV

O=C1OCCC=C[C@H]2OC34C=CCN(c5ccc(Cl)cc5)C(=O)[C@H]3N(CCCCCCO)C(=O)[C@@H]4C12 (stereo not given in full)
composite z-score [1]: -0.418
composite Z-score [2]: 0.318 (inactive)
composite z-score [3]: -0.122
composite z-score [4]: -0.218
composite z-score [5]: 0.802
composite z-score [6]: -0.328
composite z-score [7]: -0.256
composite z-score [8]: -0.156
composite z-score [9]: -1.16
composite z-score [10]: -0.941

CCCNC(=O)[C@@]1(C)c2ccccc2C(=O)N(Cc2ccccc2)[C@H]1c1ccc(CO)cc1
composite z-score [1]: 0.0799
composite Z-score [2]: 2.55 (inactive)
composite z-score [3]: -0.128
composite z-score [4]: 0.0313
composite z-score [5]: 0.71
composite z-score [6]: 2.68
composite z-score [7]: 0.931
composite z-score [8]: 0.526
composite z-score [9]: -1.13
composite z-score [10]: 0.657

CO[C@H]1O[C@H](CO)[C@@H](OC(=O)c2ccc(Br)cc2)[C@@H]2OC(=O)[C@H](Cc3ccccc3)C/C=C/C[C@@H](Cc3ccccc3)C(=O)O[C@@H]12
composite z-score [1]: 0.776
composite Z-score [2]: 0.726 (inactive)
composite z-score [3]: 0.0971
composite z-score [4]: -0.15
composite z-score [5]: 0.704
composite z-score [6]: 0.186
composite z-score [7]: 1.07
composite z-score [8]: -0.148
composite z-score [9]: 0.136
composite z-score [10]: 0.599

CC(C)(C)OC(=O)CC[C@]1(C(=O)N2CCCCC2)COC(c2ccc(OCCCO)cc2)=N1
composite z-score [1]: 0.939
composite Z-score [2]: 1.28 (inactive)
composite z-score [3]: 0.286
composite z-score [4]: 0.0341
composite z-score [5]: 0.862
composite z-score [6]: 2.68
composite z-score [7]: 1.05
composite z-score [8]: 1.14
composite z-score [9]: -0.538
composite z-score [10]: 1.11

C=CCN1C(=O)[C@]2(O[C@H](CCO)[C@@H]([Si](C)(C)c3ccc(OC)cc3)[C@@H]2C)c2cc(NC(=O)c3ccc(OC)cc3)ccc21
composite z-score [1]: -0.296
composite Z-score [2]: 0.0866 (inactive)
composite z-score [3]: -0.0017
composite z-score [4]: -0.108
composite z-score [5]: 0.216
composite z-score [6]: 0.13
composite z-score [7]: 0.0305
composite z-score [8]: 1.04
composite z-score [9]: 0.878
composite z-score [10]: 0.689

COCCOC(=O)N1C(=O)[C@@]2(c3cc(C#CCNC(N)=O)ccc31)[C@H](c1ccc(O)cc1)N1[C@H](c3ccccc3)[C@H](c3ccccc3)OC(=O)[C@H]1[C@@H]2C(N)=O
composite z-score [1]: -0.864
composite Z-score [2]: -1.03 (inactive)
composite z-score [3]: -0.443
composite z-score [4]: -0.198
composite z-score [5]: -0.394
composite z-score [6]: -0.157
composite z-score [7]: -0.38
composite z-score [8]: -0.344
composite z-score [9]: -1.52
composite z-score [10]: -1.03

O=c1cccc(-c2ccc(F)cc2)o1
composite z-score [1]: 0.445
composite Z-score [2]: -0.261 (inactive)
composite z-score [3]: 0.176
composite z-score [4]: -0.0527
composite z-score [5]: -0.114
composite z-score [6]: -0.218
composite z-score [7]: 0.403
composite z-score [8]: 0.501
composite z-score [9]: 0.556
composite z-score [10]: 0.354

C=C(/C(=C/C[C@H](OC(=O)c1ccncc1)c1cccc(OCCO)c1)c1cnc2ccccc2c1)C(C)C
composite z-score [1]: -0.134
composite Z-score [2]: -1.19 (inactive)
composite z-score [3]: 0.0306
composite z-score [4]: -0.0264
composite z-score [5]: 0.942
composite z-score [6]: 0.301
composite z-score [7]: 1.04
composite z-score [8]: 1.23
composite z-score [9]: 1.33
composite z-score [10]: 0.898

CC(C)C[C@@H]1NC(=O)[C@H]2C[C@@H](C(=O)NCCCCCN)[C@@H](c3cccc(OCCO)c3)N2C1=O
composite z-score [1]: 0.299
composite Z-score [2]: 1.26 (inactive)
composite z-score [3]: -0.495
composite z-score [4]: -0.146
composite z-score [5]: 0.695
composite z-score [6]: 1.27
composite z-score [7]: 1.16
composite z-score [8]: 0.166
composite z-score [9]: 0.292
composite z-score [10]: 0.661

O=C1OCCC/C=C\[C@H]2OC34C=CCN(c5ccc6ccccc6c5)C(=O)[C@H]3N(CCCO)C(=O)[C@@H]4C12 (stereo not given in full)
composite z-score [1]: -0.0327
composite Z-score [2]: -0.0549 (inactive)
composite z-score [3]: -0.299
composite z-score [4]: -0.111
composite z-score [5]: 0.94
composite z-score [6]: 0.325
composite z-score [7]: 0.452
composite z-score [8]: 0.235
composite z-score [9]: -1.08
composite z-score [10]: -0.296

CN1C(=O)C2C(C1=O)C1C=C(CCCO)C2C(c2cccs2)N1Cc1cc2c(cc1Br)OCO2 (stereo not given)
composite z-score [1]: 1.01
composite Z-score [2]: 1.13 (inactive)
composite z-score [3]: 0.323
composite z-score [4]: -0.144
composite z-score [5]: 0.805
composite z-score [6]: 2.24
composite z-score [7]: 1.09
composite z-score [8]: 1.3
composite z-score [9]: 0.171
composite z-score [10]: 1.18
